Results as given in PubChem BioAssay (NCI).
Compounds without any hit were thinned out: in the full panel of roughly 83,000, 20% have a hit.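 96-well plates, one dose, 48 hours. Percent growth reported; active if below 10.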 Unmarked numbers belong to inactive results. Activity calls are given as the source filed them.

The molecules below were run on HL-60(TB) leukemia (assay: NCI-60 one-dose screen, 48 h (100 = growth as untreated, 0 = no growth, -100 = all killed)). Details: 10 µM unless noted.

| SMILES | growth |
| --- | --- |
| C(CCCC1=NCCO1)CCCC1=NCCO1 | 112% |
| C[C@]12CC[C@@H]3c4cc(OC(F)F)c(OS(N)(=O)=O)cc4CC[C@H]3[C@@H]1CC[C@@H]2OS(N)(=O)=O | 13.1% |
| O=C(Nc1ccncc1)C(=O)c1cn(S(=O)(=O)c2cccc(Cl)c2F)c2ccccc12 | 68.5% |
| CC(C)CSc1nc(-c2ccc(F)cc2)c(C#N)c(N2CCCCC2)n1 | 101% |
| COc1cccc(NC(=O)c2sc3nc4c(cc3c2N)C(=O)CCC4)c1 | -2.55% (active) |
| O=C(/C=C/c1ccccc1)Nc1ncc(Cc2ccccc2)s1 | -45.3% (active) |
| CNC(=O)c1cc(Cn2nc(C)c(NC(=O)Nc3ccc(Cl)c(C(F)(F)F)c3)c2C)ccn1 | 103% |
| Clc1nccc2c(-c3csc(-c4c[nH]c5ccc(Br)cc45)n3)c[nH]c12 | 9.77% (active) |
| Ic1cccs1 | 104% |
| CC(=O)C(C(C)=O)c1nc2sc3cc(Cl)ccc3n2c(=N)c1C#N | 112% |
| NC1=Nc2cc(OCCCN3Cc4ccccc4C3)c(OCC3CC3)cc2C12CCCC2 | 62.5% |
| CN(C)C(=S)NN=C(c1ccccn1)c1ccccn1 | -27.5% (active) |
| COC1OC(C(COC(C)=O)OC(C)=O)C(OC(C)=O)C(OC(C)=O)C1OC(C)=O (stereo not given) | 132% |
| C=C(C)[C@@H]1CC[C@]2(C(=O)NCCCCCCN(CCCN)CCCN)CC[C@]3(C)[C@H](CC[C@@H]4[C@@]5(C)CC[C@H](OCCCN)C(C)(C)[C@@H]5CC[C@]43C)[C@@H]12 | 37% [100 µM] |
| CC(C)(C)OC(=O)NCCc1ccc(N=C=S)cc1 | 19.8% |
| [N-]=[N+]=NCC1OC(n2cnc3c(NC(=O)Nc4ccccc4)ncnc32)C2OC(=O)CC12 (stereo not given) | 87.3% |
| O=C1/C(=C/c2ccc(OCCCOc3ccc(Cl)cc3)cc2)N=C2SCCCN12 | 93% |
| O=C(CN1C(=O)S/C(=C\C(Cl)=C\c2ccccc2)C1=O)NC1CCS(=O)(=O)C1 (stereo not given) | 18.6% |
| O=C(O)c1cccc2c1-c1ccc(Cl)cc1C2 | 78.1% |
| O=c1oc2ccc(F)cc2c(=O)n1-c1ccc(I)cc1F | -42.8% (active) |

| SMILES | growth |
| --- | --- |
| Cc1ccc(-c2nn(-c3ccccc3)cc2C=C2C(=O)ON=C2C(C)C)cc1 | -37.7% (active) |
| CC1=NN(c2ccc(S(=O)(=O)O)cc2Cl)C(=O)C1 | 143% |
| Nc1nc(SCc2ccccc2)c2ncn(C3CCCC3)c2n1 | 75.2% |
| O=C(COC(=O)[C@H](C[Se][Se]C[C@H](NC(=O)c1ccc(Br)cc1F)C(=O)OCC(=O)c1ccc(F)cc1)NC(=O)c1ccc(Br)cc1F)c1ccc(F)cc1 | -45.3% (active) |
| BrC(Br)(Br)c1cnc2ccccc2n1 | -38.1% (active) |
| O=C1/C(=C\c2cccn2Cc2ccc(F)cc2)c2ccccc2N1c1c(Cl)cccc1Cl | 96.5% |
| COc1cc(NC(=O)CCSc2nc3ccccc3c(=O)n2Cc2ccccc2)cc(OC)c1OC | 104% |
| CCC(N)(C(=O)O)c1ccc(F)cc1 (stereo not given) | 87.1% |
| COc1ccc(-n2c(COc3ccc(F)cc3)n[nH]c2=S)cc1 | 126% |
| O=C(Oc1ccccc1)C(Br)C(Br)c1ccccc1 (stereo not given) | 2.65% (active) |
| Clc1ccccc1Nc1ccc2nnc(-c3ccncc3)n2n1 | 75.8% |
| C[C@H](C(=O)N(CCc1ccc(Cl)c(Cl)c1)Cc1cncs1)[C@@H]1CC[C@H](C[C@H](C)n2cc(CN3CCC(c4ccc(Cl)cc4)CC3)nn2)O1 | -71.2% (active) |
| O=C1/C(=C/c2ccccc2Br)COc2ccc(O)cc21 | 17.1% |
| Nc1n[nH]c2cccc(C#Cc3cccc(NC(=O)c4cc(F)cc(C(F)(F)F)c4)c3)c12 | 37.7% |
| CCCCCCCCCCCCCCCC[N+]1(C)CCCC1c1cccnc1 (stereo not given) | 1.61% (active) |
| O=C(/C=C/c1cc2ccccc2[nH]c1=O)c1ccc(Cl)cc1 | 11.6% |
| COC(=O)[C@H]1Cc2c([nH]c3ccccc23)[C@H](c2ccc3c(c2)OCO3)N1 | 98.6% |
| CC/C=C\C/C=C/C=C1/C(=O)C=C[C@@H]1C/C=C\CCCC(=O)OC | 8.98% (active) |
| CCN(CC)CC#CCOC(=O)[C@]1(C)CCC[C@@]2(C)[C@H]1CC(C=O)=C1C=C(C(C)C)CC[C@@H]12 | 51.6% |
| O=[N+]([O-])c1ccc(SSc2ccc([N+](=O)[O-])cc2Cl)c(Cl)c1 | 92.5% |
